In general, viability refers to a read-out of living cells in per cent, often relative to untreated cells.

Active and inactive are the calls of the source.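 How the source made its calls: active means viability loss from added drug above about 55%, and viability with drug at most 40%, in both replicates (limit read from the data, passing the limit was not always enough); inconclusive means both conditions met in only one replicate; inactive means neither replicate meets both conditions.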

The nature of the first test: MRP1 drug-resistance reversers in H69AR cells – cell-based, doxorubicin co-treatment, pilot screen (AID 601). The settings on record: H69AR cells + 2 uM doxorubicin, CellTiter-Glo, 72 h; at 10 µM; stronger effect = higher value. On the technique in general: ATP-based viability assays read luminescence as a measure of living cells.
As to `O=C(NCC(F)(F)F)Nc1cccnc1`, the differential viability (reversal) was 6% (inactive).

With `CC(=O)Nc1ccc(S(=O)(=O)N2CCN(c3cc(C)nc4ccccc34)CC2)cc1`, the differential viability (reversal) is 0.84% (inactive).

On to `CCc1nnc(NC(=O)CSc2nnc(-c3ccccc3OC)n2-c2ccccc2)s1`, for which the differential viability (reversal) was -1.85% (inactive).

With `CCOc1ccc(CCNc2nc3c(c(=O)n(C)c(=O)n3C)n2CC)cc1OCC`, the differential viability (reversal) was 1.88% (inactive).

On to `Cn1c(=O)c2c(nc(NCCNC(=O)c3ccco3)n2Cc2ccccc2Cl)n(C)c1=O`, for which the differential viability (reversal) was 5.75% (inactive).

On to `Cc1ccc2cc(C(c3nnnn3C3CCCC3)N3CCN(c4ccc(F)cc4)CC3)c(=O)[nH]c2c1` (stereo not drawn), for which the differential viability (reversal) is 8.08% (inactive).

On to `Cc1ccc(OCC2Cn3c(nc4c3c(=O)n(C)c(=O)n4C)O2)cc1` (stereo not drawn), for which the differential viability (reversal) was -3% (inactive).

In the case of `Cc1c(C(=O)N2CCN(c3ccccc3)CC2)sc2ncnc(N3CCN(c4ccccc4)CC3)c12`, the differential viability (reversal) was -4.17% (inactive).

Turning to `COc1cccc(-c2nnc(SCC(N)=O)n2-c2ccc(Cl)cc2)c1`, the differential viability (reversal) is 4.49% (inactive).

Take `CC1=C(C(=O)N2CCOCC2)C(c2ccccc2F)C2=C(CCCC2=O)N1` (stereo not drawn): the differential viability (reversal) is -2.68% (inactive).

For the compound `C/C=C(\C)c1nnc(NC(=O)OCC)s1`, the differential viability (reversal) is 6.96% (inactive).

Turning to `C[C@H](CCC(=O)O)[C@H]1CC[C@H]2[C@@H]3C(=O)C[C@@H]4CC(=O)CC[C@]4(C)[C@H]3CC(=O)[C@]12C`, the differential viability (reversal) was -6.55% (inactive).

As for `Cc1ccc2c(c1)nnn2C1CCN(C(=O)NC23CC4CC(CC(C4)C2)C3)CC1`, the differential viability (reversal) was 8.39% (inactive).

For `CN(C)C(CNC(=O)Nc1cccc(Cl)c1)c1cccnc1` (stereo not drawn), the differential viability (reversal) is 8.96% (inactive).

Take `FC(F)Oc1cccc2cccnc12`: the differential viability (reversal) is 9.04% (inactive).

On to `CCOc1cc(C(=O)Nc2c3c(nn2C(C)(C)C)CS(=O)C3)cc(OCC)c1OCC` (stereo not drawn), for which the differential viability (reversal) is 7.14% (inactive).

For the compound `CC(=O)Nc1ccc(N=Cc2nc(-c3ccc(C)cc3)oc2O)cc1`, the differential viability (reversal) is 1.61% (inactive).

Consider `N#CC1=C(N)N2C(=C(C#N)C13CCCCC3)SC1CCCCC12O` (stereo not drawn), for which the differential viability (reversal) was 6.71% (inactive).

With `O=S(=O)(c1ccc(Br)s1)N1CCN(c2ccccc2)CC1`, the differential viability (reversal) is -4.09% (inactive).

Turning to `c1coc(-c2nnc(-c3cccs3)o2)c1`, the differential viability (reversal) was 14% (inactive).

As for `CN1[C@@H]2CC(OC(=O)[C@H](CO)c3ccccc3)C[C@H]1[C@@H]1O[C@@H]12` (stereo partly drawn), the differential viability (reversal) was 6.26% (inactive).

With `CCCN1CCN(C(=O)Cn2cccc2C(=O)c2ccccc2)CC1`, the differential viability (reversal) is 17.8% (inactive).

In the case of `CC(CCc1ccccc1)NCC(O)c1ccc(O)c(C(N)=O)c1` (stereo not drawn), the differential viability (reversal) is 1.8% (inactive).

In the case of `Cc1nc2c(-c3ccccc3)c(C)[nH]n2c(=O)c1Cl`, the differential viability (reversal) was -19.2% (inactive).

Take `CCCC(=O)n1nc(-c2ccc(OC)cc2)nc1N`: the differential viability (reversal) is 7% (inactive).

For `O=C(C1CCN(C2CC(=O)N(c3ccc(F)cc3)C2=O)CC1)N1CCOCC1` (stereo not drawn), the differential viability (reversal) is 4.69% (inactive).

Take `O=C(NCc1cccs1)C1CC(=O)N(C2CCCC2)C1` (stereo not drawn): the differential viability (reversal) is 7.15% (inactive).

As to `CCC(C)NCC(O)COCc1ccc(Cl)cc1` (stereo not drawn), the differential viability (reversal) is 11.5% (inactive).

For the compound `CSc1c(CC(=O)NCCO)n(C)c2ccccc12`, the differential viability (reversal) is 9.3% (inactive).

Consider `O=C(O)c1ccc(COc2c(F)c(F)c(F)c(F)c2F)o1`, for which the differential viability (reversal) was -8.1% (inactive).

For the compound `CSc1ncc(Cl)c(C(=O)Nc2ccc(S(=O)(=O)N3CCOCC3)cc2)n1`, the differential viability (reversal) was 9.55% (inactive).

Turning to `S=C(c1ccc(N2CCOCC2)cc1)N1CCCCC1`, the differential viability (reversal) is 4.23% (inactive).

Consider `CCOC(=O)C1CCN(c2cc(C)nc3cc(-c4cccc(F)c4)nn23)CC1`, for which the differential viability (reversal) is 7.95% (inactive).

Consider `O=S(=O)(Nc1nc2ccccc2nc1NCc1ccco1)c1cccs1`, for which the differential viability (reversal) was -23% (inactive).

With `OC(CCCN1CCC(O)(c2ccc(Cl)cc2)CC1)c1ccc(F)cc1` (stereo not drawn), the differential viability (reversal) was -6.19% (inactive).

Take `C=CCN1C(=O)C2(/C(=C(\O)c3ccc4c(c3)OCCO4)C(=O)C(=O)N2CCCOC)c2ccccc21` (stereo not drawn): the differential viability (reversal) was 11.2% (inactive).

As to `Cc1ccc2c(c1)N(CC(=O)N1CCCCC1c1cccnc1)C(=O)CO2` (stereo not drawn), the differential viability (reversal) was -4.01% (inactive).

In the case of `O=C(CSc1n[nH]c(=O)[nH]c1=O)c1ccccc1`, the differential viability (reversal) was 4.23% (inactive).

Consider `O=[N+]([O-])c1cccc2cn[nH]c12`, for which the differential viability (reversal) was 9.56% (inactive).

The test is the same for the next values; noted with them: H69AR cells + 2 uM doxorubicin, CellTiter-Glo, 72 h; measured here: viability with 2 uM doxorubicin; at 10 µM; stronger effect = lower value.
As to `O=C(NCC(F)(F)F)Nc1cccnc1`, the viability was 93.6%.

Take `CC(=O)Nc1ccc(S(=O)(=O)N2CCN(c3cc(C)nc4ccccc34)CC2)cc1`: the viability worked out at 86.2%.

In the case of `CCc1nnc(NC(=O)CSc2nnc(-c3ccccc3OC)n2-c2ccccc2)s1`, the viability worked out at 87%.

As to `CCOc1ccc(CCNc2nc3c(c(=O)n(C)c(=O)n3C)n2CC)cc1OCC`, the viability was determined as 87%.

On to `Cn1c(=O)c2c(nc(NCCNC(=O)c3ccco3)n2Cc2ccccc2Cl)n(C)c1=O`, for which the viability was found to be 66.7%.

For `Cc1ccc2cc(C(c3nnnn3C3CCCC3)N3CCN(c4ccc(F)cc4)CC3)c(=O)[nH]c2c1` (stereo not drawn), the viability is 59.6%.

Regarding `Cc1ccc(OCC2Cn3c(nc4c3c(=O)n(C)c(=O)n4C)O2)cc1` (stereo not drawn), the viability stood at 96%.

Regarding `Cc1c(C(=O)N2CCN(c3ccccc3)CC2)sc2ncnc(N3CCN(c4ccccc4)CC3)c12`, the viability is 97.2%.

`COc1cccc(-c2nnc(SCC(N)=O)n2-c2ccc(Cl)cc2)c1`: the viability was determined as 92.6%.

For `CC1=C(C(=O)N2CCOCC2)C(c2ccccc2F)C2=C(CCCC2=O)N1` (stereo not drawn), the viability is 101%.

Consider `C/C=C(\C)c1nnc(NC(=O)OCC)s1`, for which the viability came to 89.4%.

Take `C[C@H](CCC(=O)O)[C@H]1CC[C@H]2[C@@H]3C(=O)C[C@@H]4CC(=O)CC[C@]4(C)[C@H]3CC(=O)[C@]12C`: the viability stood at 102%.

Turning to `Cc1ccc2c(c1)nnn2C1CCN(C(=O)NC23CC4CC(CC(C4)C2)C3)CC1`, the viability was determined as 83.7%.

With `CN(C)C(CNC(=O)Nc1cccc(Cl)c1)c1cccnc1` (stereo not drawn), the viability was found to be 81.7%.

`FC(F)Oc1cccc2cccnc12`: the viability is 84.9%.

For the compound `CCOc1cc(C(=O)Nc2c3c(nn2C(C)(C)C)CS(=O)C3)cc(OCC)c1OCC` (stereo not drawn), the viability amounted to 93.7%.

Regarding `CC(=O)Nc1ccc(N=Cc2nc(-c3ccc(C)cc3)oc2O)cc1`, the viability is 92.9%.

With `N#CC1=C(N)N2C(=C(C#N)C13CCCCC3)SC1CCCCC12O` (stereo not drawn), the viability was found to be 69.4%.

With `O=S(=O)(c1ccc(Br)s1)N1CCN(c2ccccc2)CC1`, the viability was found to be 91.7%.

On to `c1coc(-c2nnc(-c3cccs3)o2)c1`, for which the viability is 87.9%.

As to `CN1[C@@H]2CC(OC(=O)[C@H](CO)c3ccccc3)C[C@H]1[C@@H]1O[C@@H]12` (stereo partly drawn), the viability stood at 95.3%.

In the case of `CCCN1CCN(C(=O)Cn2cccc2C(=O)c2ccccc2)CC1`, the viability worked out at 82.2%.

For `CC(CCc1ccccc1)NCC(O)c1ccc(O)c(C(N)=O)c1` (stereo not drawn), the viability is 92%.

For `Cc1nc2c(-c3ccccc3)c(C)[nH]n2c(=O)c1Cl`, the viability turned out to be 96.8%.

Turning to `CCCC(=O)n1nc(-c2ccc(OC)cc2)nc1N`, the viability came to 98.3%.

With `O=C(C1CCN(C2CC(=O)N(c3ccc(F)cc3)C2=O)CC1)N1CCOCC1` (stereo not drawn), the viability stood at 96.2%.

In the case of `O=C(NCc1cccs1)C1CC(=O)N(C2CCCC2)C1` (stereo not drawn), the viability came out at 87.3%.

On to `CCC(C)NCC(O)COCc1ccc(Cl)cc1` (stereo not drawn), for which the viability amounted to 88.2%.

Regarding `CSc1c(CC(=O)NCCO)n(C)c2ccccc12`, the viability is 93.1%.

On to `O=C(O)c1ccc(COc2c(F)c(F)c(F)c(F)c2F)o1`, for which the viability was determined as 101%.

`CSc1ncc(Cl)c(C(=O)Nc2ccc(S(=O)(=O)N3CCOCC3)cc2)n1`: the viability worked out at 91.8%.

With `S=C(c1ccc(N2CCOCC2)cc1)N1CCCCC1`, the viability was 89.2%.

`CCOC(=O)C1CCN(c2cc(C)nc3cc(-c4cccc(F)c4)nn23)CC1`: the viability came out at 82.4%.

For `O=S(=O)(Nc1nc2ccccc2nc1NCc1ccco1)c1cccs1`, the viability was determined as 51.9%.

`OC(CCCN1CCC(O)(c2ccc(Cl)cc2)CC1)c1ccc(F)cc1` (stereo not drawn): the viability worked out at 72.3%.

`C=CCN1C(=O)C2(/C(=C(\O)c3ccc4c(c3)OCCO4)C(=O)C(=O)N2CCCOC)c2ccccc21` (stereo not drawn): the viability stood at 84.7%.

Take `Cc1ccc2c(c1)N(CC(=O)N1CCCCC1c1cccnc1)C(=O)CO2` (stereo not drawn): the viability worked out at 99%.

Turning to `O=C(CSc1n[nH]c(=O)[nH]c1=O)c1ccccc1`, the viability was determined as 97%.

Regarding `O=[N+]([O-])c1cccc2cn[nH]c12`, the viability stood at 90%.

For the origin of these results see PubChem BioAssay.
